According to PubChem BioAssay AID1159580 (chemical genetic matrix, 2015):
In all, about 5,500 compounds went through this assay and about 2,000 (36%) were called active. Inconclusive results (about 18%) are left out. Rule as the data show it: active = normalized growth mostly below about 0.91 (no sharp cut-off); inconclusive = no clear call, values can overlap the other calls; inactive = mostly above about 0.92. The list shows a part of the results.

Experiment: chemical genetic growth profiling, strain panel (AID 1159580);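 also: tested at 20 µM; growth read once vehicle control cultures reached saturation at 30 °C; 1 = growth at the plate median or of vehicle wells; lower values mean less growth of the strain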
Details: S. cerevisiae deletion strains, growth OD

Measured: normalized growth

O=C(Nc1cc2cc([N+](=O)[O-])ccc2oc1=O)c1c(F)cccc1F
inactive: locus YAL013W, strain DEP1, hits give low values 1.02 | locus YBR229C, strain ROT2, hits give low values 1.02 | locus YCL061C, strain MRC1, hits give low values 0.989 | locus YDL101C, strain DUN1, hits give low values 0.98 | locus YDL134C, strain PPH21, hits give low values 1.01 | locus YDR150W, strain NUM1, hits give low values 0.96 | locus YEL061C, strain CIN8, hits give low values 1.01 | locus YGR078C, strain PAC10, hits give low values 1 | locus YHR030C, strain SLT2, hits give low values 0.994 | locus YHR087W, strain rtc3, hits give low values 1.09 | locus YJL187C, strain SWE1, hits give low values 1.03 | locus YJR043C, strain POL32, hits give low values 0.999 | locus YJR075W, strain HOC1, hits give low values 1.02 | locus YLR039C, strain RIC1, hits give low values 1.07 | locus YLR058C, strain SHM2 (second series), hits give low values 1.04 | locus YLR085C, strain ARP6, hits give low values 1.07 | locus YLR262C, strain YPT6, hits give low values 1.07 | locus YML094W, strain GIM5, hits give low values 1.05 | locus YMR219W, strain ESC1, hits give low values 1.03 | locus YMR263W, strain SAP30, hits give low values 0.936 | locus YNL128W, strain TEP1, hits give low values 1.01 | locus YNL153C, strain GIM3, hits give low values 1.02 | locus YNL298W, strain CLA4 (second series), hits give low values 1.02 | locus YNL322C, strain KRE1, hits give low values 1.01 | locus YNR030W, strain Alg12, hits give low values 1.04 | locus YOL006C, strain TOP1, hits give low values 1 | locus YPL055C, strain LGE1, hits give low values 1.03 | locus YPL241C, strain CIN2, hits give low values 1.02 | locus YPR135W, strain CTF4, hits give low values 1.01
